# Laboratory results reported in PubChem BioAssay (Tox21).
# Unmarked numbers belong to inactive results. Records with an inconclusive call do not appear. Entries that show only a call come without a potency. Calls of active or inactive are those of the source. Unless noted, calls follow the shape of the full dose curve.
# System: not listed separately
# Experiment: qHTS assay to identify small molecule antagonists of the estrogen receptor beta (ER-beta) signaling pathway - cell viability counter screen (AID 1259382; active = well fitted cell-killing curve with a large enough effect in the repeat runs;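 also: HEK293T cells carrying ER-beta-UAS-bla reporter stimulated with estradiol; nearly all actives have a fitted effect of over 55% in size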)
# Details: ER-beta-UAS-bla HEK293T viability, CellTiter-Glo luminescence, 16 h; series mostly up to 92.4 µM
# In short: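 HEK293T ER-beta-UAS-bla, 2% charcoal-stripped FBS; compounds + 1nM E2 16 hr 37C; CellTiter-Glo luminescence, 30 min RT.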
Compound,outcome,"activity change, negative = cytotoxicity"
C[C@]12CCC(=O)C=C1CC[C@H]1[C@@H]3CC[C@](O)(C(=O)CO)[C@@]3(C)C[C@H](O)[C@@]12F,inactive,–
CC1OCCC1=O (stereo not drawn),inactive,–
CCCC(=O)OC/C=C(\C)CCC=C(C)C,inactive,–
C=CCCCCCCCCC(=O)OCCCC,inactive,–
CN1C[C@@H]2C[C@H]1CN2c1cc2c(cc1F)c(=O)c(C(=O)O)cn2C1CC1,–,7% [at 19 µM]
CCC/C=C(\C=O)CC,inactive,–
CC1(C)CC(OC(=O)CCCCCCCCC(=O)OC2CC(C)(C)NC(C)(C)C2)CC(C)(C)N1,–,-21.6% [at 19 µM]
O=C1OCCO1,inactive,–
CC1CCc2c(N3CCC(O)CC3)c(F)cc3c(=O)c(C(=O)O)cn1c23 (stereo not drawn),inactive,–

# Biological target: Estrogen receptor (Homo sapiens) (UniProt P03372)
# Sequence (P03372 whole entry, looked up): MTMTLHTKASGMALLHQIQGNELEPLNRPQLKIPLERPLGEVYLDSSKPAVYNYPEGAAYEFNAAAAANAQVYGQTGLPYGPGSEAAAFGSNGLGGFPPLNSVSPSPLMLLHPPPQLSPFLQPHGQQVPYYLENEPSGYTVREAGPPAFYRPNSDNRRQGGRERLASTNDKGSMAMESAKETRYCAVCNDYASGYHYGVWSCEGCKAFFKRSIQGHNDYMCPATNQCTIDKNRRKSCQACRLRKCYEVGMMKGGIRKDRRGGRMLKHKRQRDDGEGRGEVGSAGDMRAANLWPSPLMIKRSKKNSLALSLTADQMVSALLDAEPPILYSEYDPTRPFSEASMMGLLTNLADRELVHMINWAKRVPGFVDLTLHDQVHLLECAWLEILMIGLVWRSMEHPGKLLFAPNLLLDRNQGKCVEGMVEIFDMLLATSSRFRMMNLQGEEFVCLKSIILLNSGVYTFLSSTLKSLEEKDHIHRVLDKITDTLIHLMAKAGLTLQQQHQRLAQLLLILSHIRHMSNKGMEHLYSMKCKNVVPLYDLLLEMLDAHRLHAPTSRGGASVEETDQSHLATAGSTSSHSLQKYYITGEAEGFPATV
# Experiment: qHTS assay to identify small molecule agonists of the estrogen receptor alpha (ER-alpha) signaling pathway in the presence of an antagonist (AID 1259383); also: nearly all actives have a fitted effect of over 15% in size; also: potency is read from the fitted curve at half-maximal effect; as to activation: top concentration of the series differs between compounds
# Details: VM7Luc4E2 cells, ERE-luciferase, +ICI-182,780, 22 h; series mostly up to 92.4 µM
# In short: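 ER-alpha agonism measured under antagonist challenge: 10.0nM ICI-182,780 (final) plus compound, 15 concentrations, 22hr, VM7Luc4E2 ERE-luciferase cells. Read by luminescence.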
Compound,Potency,activation
C[C@@H](O)C(=O)O,inactive,–
CC1c2ccccc2CN1NC(=O)c1ccc(Cl)c(S(N)(=O)=O)c1 (stereo not drawn),inactive,–
O=C1CCC(=O)N1Cl,inactive,–
C/C(CC(C)C)=N\O,inactive,–
CCC(C)C(=O)OCCc1ccccc1 (stereo not drawn),inactive,–
CC(=O)CCC1=C(C)CCCC1(C)C,inactive,–
CCOc1ccccc1OCC1CNCCO1 (stereo not drawn),inactive,–
COC(=O)c1cccc(Cl)c1,inactive,–
Cc1ccc2c(c1)C(=O)c1ccccc1C2=O,3.84 µM (active),–
C=C(C)c1cccc(C(C)(C)N=C=O)c1,inactive,–
Cc1cc(C)c(C(=O)O)c(C)c1,inactive,–
CCCSSCCC,inactive,–
CC1(C)Cc2cccc(N)c2O1,inactive,–
C=CCN1C[C@H](C(=O)N(CCCN(C)C)C(=O)NCC)C[C@@H]2c3cccc4[nH]cc(c34)C[C@H]21,inactive,–
O=C[O][Al]([O]C=O)[O]C=O,inactive,–
CC1CC(=O)CC(C)(C)C1 (stereo not drawn),inactive,–
CC(C)Nc1ccccc1,inactive,–
CCCCCCCCCCCCCCC(=O)NC(CO)CCCCCCCCCCCCCC (stereo not drawn),inactive,–
CN(C)CCCCl,inactive,–

Compound,Potency,activation
C[C@H]1[C@@H](c2ccccc2)NC(=O)N1C,inactive,–
CC(=O)OC1CCCCC1C(C)(C)C (stereo not drawn),inactive,–
O=C(O)[C@H](O)c1ccccc1,inactive,–
COC(=O)CCCCC(=O)O,inactive,–
C=CCSSCCC,inactive,–
CO/N=C(/C(=O)N[C@@H]1C(=O)N2C(C(=O)[O-])=C(C[n+]3ccn4ncccc43)CS[C@H]12)c1nsc(N)n1,inactive,–
CC12CCC(C1)C(C)(C)C2O (stereo not drawn),inactive,–
C/C=C(\C)C(C)=O,inactive,–
CN(C)CCN(C)CCO,inactive,–
C[C@]12CCC(=O)C=C1CC[C@H]1[C@@H]3CC[C@](O)(C(=O)CO)[C@@]3(C)C[C@H](O)[C@@]12F,inactive,–
CC1OCCC1=O (stereo not drawn),inactive,–
CCCC(=O)OC/C=C(\C)CCC=C(C)C,inactive,–
C=CCCCCCCCCC(=O)OCCCC,inactive,–
CN1C[C@@H]2C[C@H]1CN2c1cc2c(cc1F)c(=O)c(C(=O)O)cn2C1CC1,–,0.617% [at 19 µM]
CCC/C=C(\C=O)CC,inactive,–
CC1(C)CC(OC(=O)CCCCCCCCC(=O)OC2CC(C)(C)NC(C)(C)C2)CC(C)(C)N1,–,-0.324% [at 19 µM]
O=C1OCCO1,inactive,–
CC1CCc2c(N3CCC(O)CC3)c(F)cc3c(=O)c(C(=O)O)cn1c23 (stereo not drawn),inactive,–

# System: not listed separately
# Experiment: qHTS assay to identify small molecule agonists or antagonists of the thyroid stimulating hormone receptor (TSHR) signaling pathway - wild type cell line counter screen (AID 1259384)
# Details: HEK293 wild type, cAMP HTRF counter-screen, hits give high values; series mostly up to 92.4 µM
# In short: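 Wild-type Hek293 cells, 800/well, 18 h at 37C, then compound with Ro20-1724 for 30 min RT. cAMP by HTRF (cAMP-d2/anti-cAMP cryptate), 1 h RT, fluorescence read. 15 concentrations, triplicates.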
Compound,outcome,cAMP activity change
C[C@@H](O)C(=O)O,inactive,–
CC1c2ccccc2CN1NC(=O)c1ccc(Cl)c(S(N)(=O)=O)c1 (stereo not drawn),inactive,–
O=C1CCC(=O)N1Cl,inactive,–
CCC(C)C(=O)OCCc1ccccc1 (stereo not drawn),inactive,–
CC(=O)CCC1=C(C)CCCC1(C)C,inactive,–
COC(=O)c1cccc(Cl)c1,inactive,–
Cc1ccc2c(c1)C(=O)c1ccccc1C2=O,inactive,–
Cc1cc(C)c(C(=O)O)c(C)c1,inactive,–
CC1(C)Cc2cccc(N)c2O1,inactive,–
C=CCN1C[C@H](C(=O)N(CCCN(C)C)C(=O)NCC)C[C@@H]2c3cccc4[nH]cc(c34)C[C@H]21,inactive,–
O=C[O][Al]([O]C=O)[O]C=O,inactive,–
CC1CC(=O)CC(C)(C)C1 (stereo not drawn),inactive,–
CC(C)Nc1ccccc1,inactive,–
CCCCCCCCCCCCCCC(=O)NC(CO)CCCCCCCCCCCCCC (stereo not drawn),inactive,–
CN(C)CCCCl,inactive,–
CC(=O)OC1CCCCC1C(C)(C)C (stereo not drawn),inactive,–
O=C(O)[C@H](O)c1ccccc1,inactive,–
COC(=O)CCCCC(=O)O,inactive,–
C=CCSSCCC,inactive,–
C[C@]12CCC(=O)C=C1CC[C@H]1[C@@H]3CC[C@](O)(C(=O)CO)[C@@]3(C)C[C@H](O)[C@@]12F,inactive,–
CCCC(=O)OC/C=C(\C)CCC=C(C)C,inactive,–
C=CCCCCCCCCC(=O)OCCCC,inactive,–
CN1C[C@@H]2C[C@H]1CN2c1cc2c(cc1F)c(=O)c(C(=O)O)cn2C1CC1,–,-2.22% [at 18.9 µM]
O=C1OCCO1,inactive,–

# Biological target: Thyrotropin receptor (Homo sapiens) (UniProt P16473)
# Sequence (P16473 whole entry, looked up): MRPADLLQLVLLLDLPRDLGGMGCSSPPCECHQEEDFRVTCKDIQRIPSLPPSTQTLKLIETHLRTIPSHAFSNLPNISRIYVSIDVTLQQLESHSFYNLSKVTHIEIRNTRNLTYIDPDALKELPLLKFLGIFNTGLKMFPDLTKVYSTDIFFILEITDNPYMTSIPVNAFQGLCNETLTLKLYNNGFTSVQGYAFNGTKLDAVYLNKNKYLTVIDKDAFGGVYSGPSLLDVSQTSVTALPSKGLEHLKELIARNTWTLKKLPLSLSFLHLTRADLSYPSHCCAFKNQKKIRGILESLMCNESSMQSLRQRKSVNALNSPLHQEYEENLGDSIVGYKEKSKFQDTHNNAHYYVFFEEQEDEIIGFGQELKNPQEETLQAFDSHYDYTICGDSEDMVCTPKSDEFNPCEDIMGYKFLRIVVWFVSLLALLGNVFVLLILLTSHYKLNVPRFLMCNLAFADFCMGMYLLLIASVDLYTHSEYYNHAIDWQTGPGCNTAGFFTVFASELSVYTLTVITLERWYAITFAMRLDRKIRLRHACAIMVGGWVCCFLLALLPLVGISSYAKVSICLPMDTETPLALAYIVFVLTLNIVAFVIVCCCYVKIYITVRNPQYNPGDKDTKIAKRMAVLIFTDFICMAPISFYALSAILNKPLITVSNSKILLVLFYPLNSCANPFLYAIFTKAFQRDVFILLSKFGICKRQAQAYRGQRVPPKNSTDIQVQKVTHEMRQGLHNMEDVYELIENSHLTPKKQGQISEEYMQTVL
# Experiment: qHTS assay to identify small molecule antagonists of the thyroid stimulating hormone receptor (TSHR) signaling pathway (AID 1259385); also: nearly all actives have a fitted effect of over 20% in size
# Details: TSHR-HEK293 cAMP HTRF, TSH-stimulated antagonist mode; series mostly up to 92.4 µM
# In short: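 TSHR-HEK293 cells (800/well) plated 18 h, then compounds with Ro20-1724 and TSH at 1.5 ng/mL final, 30 min at room temperature. cAMP quantified by HTRF (cAMP-d2/anti-cAMP-cryptate, 1 h); 15 concentrations in triplicate.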
Compound,outcome,"activity change, negative = inhibition"
O=C1CCC(=O)N1Cl,inactive,–
C/C(CC(C)C)=N\O,inactive,–
CC(=O)CCC1=C(C)CCCC1(C)C,inactive,–
CCOc1ccccc1OCC1CNCCO1 (stereo not drawn),inactive,–
Cc1ccc2c(c1)C(=O)c1ccccc1C2=O,inactive,–
C=C(C)c1cccc(C(C)(C)N=C=O)c1,inactive,–
Cc1cc(C)c(C(=O)O)c(C)c1,inactive,–
CCCSSCCC,inactive,–
C[C@H]1[C@@H](c2ccccc2)NC(=O)N1C,inactive,–
CC(=O)OC1CCCCC1C(C)(C)C (stereo not drawn),inactive,–
O=C(O)[C@H](O)c1ccccc1,inactive,–
COC(=O)CCCCC(=O)O,inactive,–
CO/N=C(/C(=O)N[C@@H]1C(=O)N2C(C(=O)[O-])=C(C[n+]3ccn4ncccc43)CS[C@H]12)c1nsc(N)n1,inactive,–
CC12CCC(C1)C(C)(C)C2O (stereo not drawn),inactive,–
C/C=C(\C)C(C)=O,inactive,–
CN(C)CCN(C)CCO,inactive,–
CC1OCCC1=O (stereo not drawn),inactive,–
CCCC(=O)OC/C=C(\C)CCC=C(C)C,inactive,–
C=CCCCCCCCCC(=O)OCCCC,inactive,–
CN1C[C@@H]2C[C@H]1CN2c1cc2c(cc1F)c(=O)c(C(=O)O)cn2C1CC1,–,-7.57% [at 19 µM]
CCC/C=C(\C=O)CC,inactive,–
CC1(C)CC(OC(=O)CCCCCCCCC(=O)OC2CC(C)(C)NC(C)(C)C2)CC(C)(C)N1,–,-9.89% [at 19 µM]
CC1CCc2c(N3CCC(O)CC3)c(F)cc3c(=O)c(C(=O)O)cn1c23 (stereo not drawn),inactive,–
